Inconclusive results are not listed. Active and inactive are the calls of the source. The call rests on the fitted dose curve; in most records, active means well fitted inhibition curve with a large enough effect; inconclusive means small, poorly fitted or top-dose-only effect; inactive means flat fitted curve, though single readings scatter.

The record followed here is PubChem BioAssay (NCATS).

What all share (assay): qHTS profiling for inhibitors of Plasmodium falciparum proliferation (AID 504749); further: nearly all actives have a fitted effect of over 60% in size
Conditions in all cases: P. falciparum in erythrocytes, SYBR Green DNA, 72 h; series mostly up to 28.7 µM

In assay [1] the test system is CP217. The method in brief:
(§1)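 Quantitative HTS: compounds pinned into medium, infected erythrocytes added (0.3% parasitemia, 2.5% hematocrit), 72 h culture at 37 C under 5% CO2. Saponin/Triton lysis with SYBR Green I, overnight RT, then fluorescence read.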

Assay [2] deals with CP237. The method in brief:
as §1

Assay [3] concerns CP238. In short, it runs like this:
as §1

The test system of assay [4] is CP247. The method in brief:
as §1

In assay [5] the test system is CP250. In short, it runs like this: as §1
The subject of assay [6] is CP252. In short, it runs like this:
as §1

Assay [7] has as its system CP256. The method in brief:
as §1

Assay [8] has as its system CP260. In short, it runs like this: as §1
Assay [9] concerns CP262. In short, it runs like this: as §1
The subject of assay [10] is CP265. The method in brief:
as §1

Assay [11] relates to CP266. In short, it runs like this: as §1
Assay [12] relates to CP268. In short, it runs like this: as §1
The subject of assay [13] is CP269. In short, it runs like this:
as §1

For assay [14], the system named is CP286. In short, it runs like this:
as §1

Assay [15] deals with CP291. The method in brief:
as §1

The subject of assay [16] is CP297. The method in brief:
as §1

In assay [17] the test system is CP305. In short, it runs like this:
as §1

Assay [18] deals with CP315. The method in brief: as §1
Assay [19] deals with CP325. The method in brief:
as §1

In assay [20] the test system is CP329. The method in brief: as §1
Potency means the concentration at half of the fitted maximal effect.

`CCN(CC)CC1CCCCN1CC(=O)N1c2ccccc2C(=O)Nc2cccnc21` (centres undefined): the call in assay [1], in assay [6], in assay [7], in [9], in assay [11] and in [13] was inactive. In addition, the result in assay [15], in assay [16], in [18], in assay [19] and in [20] was inactive. The Potency entry in assay [2], in assay [3], in assay [4], in [5], in assay [8] and in assay [10] was “inactive” in each case. Also, the Potency result in assay [12], in [14] and in [17] was “inactive” each time.
On to `CCCCCCCCCCCCCCCCC(C(=O)O)C(O)(CC(=O)O)C(=O)O` (centres undefined), for which the compound was called inactive in assay [1], in assay [6], in assay [7], in assay [9], in assay [11] and in assay [13]. The compound was called inactive in assay [15], in [16], in assay [18], in [19] and in [20]. Besides, the Potency entry in assay [2], in assay [3], in [5], in assay [8], in [10] and in [12] was “inactive” throughout. For the same compound, the Potency result in assay [14] and in assay [17] was “inactive” in each case. Moreover, in assay [4], the Potency was 11.2 µM (active).
With `CCN(CC)CCOC(=O)C(c1ccccc1)c1ccccc1`, the call in assay [1], in assay [6], in [7], in [9], in assay [11] and in [13] was inactive. Also, the compound was classed as inactive in assay [15], in [16], in [18], in assay [19] and in [20]. Further, the Potency entry in assay [2], in assay [3], in assay [4], in assay [5], in assay [8] and in assay [10] was “inactive” throughout. The Potency result in [12], in assay [14] and in assay [17] was “inactive” each time.
Regarding `NC(N)=NS(=O)(=O)c1ccc(N)cc1`, the call in assay [1], in assay [6], in assay [7], in assay [9], in [11] and in [13] was inactive. The compound was classed as inactive in assay [15], in [16], in assay [18], in assay [19] and in [20]. Further, the Potency entry in assay [2], in [3], in assay [4], in [5], in assay [8] and in assay [10] was “inactive” in each case. In addition, the Potency result in [12], in [14] and in [17] was “inactive” each time.
Turning to `FC(F)(F)C(Cl)Br` (centres undefined), the call in assay [1], in [6], in [7], in assay [9], in assay [11] and in [13] was inactive. The compound was called inactive in assay [15], in assay [16], in [18], in [19] and in assay [20]. The Potency entry in assay [2], in assay [3], in [4], in assay [5], in assay [8] and in assay [10] was “inactive” in each case. For the same compound, the Potency result in [12], in assay [14] and in assay [17] was “inactive” in each case.
As to `C[C@@H]1CCC[C@H](C)N1`, the result in [1], in assay [6], in assay [7], in assay [9], in [11] and in [13] was inactive. Further, the result in assay [15], in [16], in assay [18], in [19] and in assay [20] was inactive. The Potency result in assay [2], in [3], in assay [4], in assay [5], in assay [8] and in [10] was “inactive” throughout. Also, the Potency result in [12], in [14] and in assay [17] was “inactive” each time.
For the compound `CC(C)CCOC(=O)c1ccc(N(C)C)cc1`, the result in [1], in assay [6], in assay [7], in [9], in assay [11] and in assay [13] was inactive. The outcome in [15], in assay [16], in [18], in [19] and in [20] was inactive. The Potency result in [2], in assay [3], in assay [4], in [5], in assay [8] and in [10] was “inactive” throughout. For the same compound, the Potency entry in assay [12], in assay [14] and in assay [17] was “inactive” in each case.
Regarding `CC(=O)Oc1cccc(C)c1`, the call in assay [1], in assay [6], in assay [7], in assay [9], in assay [11] and in assay [13] was inactive. In addition, the outcome in assay [15], in [16], in assay [18], in [19] and in assay [20] was inactive. Also, the Potency result in assay [2], in [3], in [4], in assay [5], in assay [8] and in assay [10] was “inactive” in each case. For the same compound, the Potency result in assay [12], in assay [14] and in assay [17] was “inactive” each time.
`Cc1c(Cn2ccnc2)c2ccccc2n1CCC(=O)O`: the compound was classed as inactive in assay [1], in assay [6], in [7], in [9], in assay [11] and in [13]. Moreover, the result in [15], in assay [16], in assay [18] and in [20] was inactive. Besides, the Potency entry in assay [2], in [3], in assay [4], in [5], in assay [8] and in assay [10] was “inactive” in each case. In addition, the Potency result in assay [12], in assay [14] and in [17] was “inactive” throughout.
Take `O=C(O)c1ccc(OCCCOc2ccc(C(=O)O)cc2)cc1`: the outcome in assay [1], in assay [6], in assay [7], in [9], in assay [11] and in assay [13] was inactive. In addition, the call in assay [15], in assay [16], in assay [18], in assay [19] and in assay [20] was inactive. The Potency entry in assay [2], in assay [3], in [4], in assay [5], in [8] and in [10] was “inactive” throughout. The Potency result in [12], in assay [14] and in assay [17] was “inactive” throughout.
For `Cc1c(I)c(=O)n(-c2ccccc2)n1C`, the result in assay [1], in assay [6], in [7], in assay [9], in [11] and in assay [13] was inactive. For the same compound, the call in [15], in assay [16], in assay [18], in assay [19] and in assay [20] was inactive. Further, the Potency result in assay [2], in [3], in [4], in [5], in assay [8] and in assay [10] was “inactive” throughout. Also, the Potency entry in [12], in [14] and in [17] was “inactive” each time.
For the compound `C[C@@H](N)C(=O)O`, the compound was classed as inactive in assay [1], in assay [6], in assay [7], in assay [9], in [11] and in [13]. For the same compound, the result in [15], in assay [16], in assay [18], in [19] and in assay [20] was inactive. The Potency entry in assay [2], in assay [3], in [4], in [5], in assay [8] and in assay [10] was “inactive” throughout. In addition, the Potency result in [12], in [14] and in [17] was “inactive” each time.
Take `Cc1ccc(S(=O)(=O)NC(=O)NC2CCCCCCC2)cc1`: the compound was classed as inactive in [1], in assay [6], in assay [7], in [9], in [11] and in assay [13]. For the same compound, the call in assay [15], in assay [16], in assay [18], in assay [19] and in assay [20] was inactive. In addition, the Potency result in assay [2], in assay [3], in assay [4], in assay [5], in assay [8] and in assay [10] was “inactive” each time. Further, the Potency result in assay [12], in [14] and in [17] was “inactive” each time.
With `O=C(O)c1cc(=O)c2ccccc2o1`, the compound was called inactive in [1], in assay [6], in [7], in assay [9], in [11] and in assay [13]. For the same compound, the call in assay [15], in assay [16], in assay [18], in [19] and in assay [20] was inactive. Also, the Potency entry in assay [2], in assay [3], in assay [4], in assay [5], in assay [8] and in assay [10] was “inactive” in each case. Also, the Potency result in assay [12], in assay [14] and in assay [17] was “inactive” each time.
For the compound `Cc1c(C(=O)NCCO)[n+](=O)c2ccccc2n1[O-]`, the outcome in assay [1], in assay [6], in assay [7], in [9], in [11] and in assay [13] was inactive. For the same compound, the outcome in [15], in [16], in [18], in assay [19] and in assay [20] was inactive. Moreover, the Potency entry in assay [2], in assay [3], in [4], in assay [5], in assay [8] and in [10] was “inactive” each time. The Potency entry in assay [12], in [14] and in assay [17] was “inactive” throughout.
